Experimental findings from PubChem BioAssay (Tox21) are described below.

Assay [1] can be described thus: qHTS RealTime-Glo MT Cell Viability Assay in HepG2 cells - 24 hour (AID 1224867). Also: nearly all actives have a fitted effect of over 50% in size. In short, it runs like this: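 Real-time, nonlytic viability: 600 HepG2 cells/well mixed with NanoLuc enzyme plus prosubstrate; 5 h settle, compound (DMSO) added by pintool; luminescence monitored over 40 h at 37 C.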
On the technique in general: qHTS replaces the single test concentration by a dilution series.

The nature of assay [2]: qHTS RealTime-Glo MT Cell Viability Assay in HEK293 cells - 32 hour (AID 1224868). Also: top concentration of the series differs between compounds; nearly all actives have a fitted effect of over 50% in size. In short, it runs like this: (§1)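 Cells + reagent dispensed (600 cells/well, HEK293) → 5 h at 37 C/5% CO2 → 23 nL compound in DMSO pinned → 40 h at 37 C → luminescence read at 0, 8, 16, 24, 32, 40 h.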
A short description of assay [3]: A CellTox Green Cytotoxicity Assay to monitor cytotoxicity in HEK293 cells - 0 hour (AID 1224869). Also: nearly all actives have a fitted effect of over 50% in size. Also: potency is read from the fitted curve at half-maximal effect. An outline of the steps:
(§2)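 HEK293 cells premixed with CellTox Green dye were seeded at 600 cells/well and left 5 h at 37 C/5% CO2 before pin transfer of 23 nL compound in DMSO. Fluorescence from dye bound to dead-cell DNA was read during 40 h treatment.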

The nature of assay [4]: qHTS RealTime-Glo MT Cell Viability Assay in HepG2 cells - 40 hour (AID 1224870). Also: nearly all actives have a fitted effect of over 50% in size. In short, it runs like this: (§3)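 HepG2 cells (600/well) mixed with RealTime-Glo MT reagent, settled 5 h at 37 C/5% CO2 before compound addition. Nonlytic NanoLuc luminescence from viable-cell prosubstrate reduction read repeatedly during 40 h treatment at 37 C.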
Assay [5] is described as follows: A CellTox Green Cytotoxicity Assay to monitor cytotoxicity in HEK293 cells - 40 hour (AID 1224871). Also: nearly all actives have a fitted effect of over 45% in size. Also: potency is read from the fitted curve at half-maximal effect. An outline of the steps:
as §2

A short description of assay [6]: qHTS RealTime-Glo MT Cell Viability Assay in HEK293 cells - 16 hour (AID 1224872). In short, it runs like this: as §1
Assay [7] can be described thus: qHTS RealTime-Glo MT Cell Viability Assay in HepG2 cells - 8 hour (AID 1224873). Also: nearly all actives have a fitted effect of over 55% in size. In short, it runs like this:
as §3

Assay [8] is described as follows: qHTS RealTime-Glo MT Cell Viability Assay in HEK293 cells - 40 hour (AID 1224874). Also: nearly all actives have a fitted effect of over 50% in size. To be noted: RealTime-Glo luminescence; max response: hits give low values. An outline of the steps: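 HEK293 cells mixed with RealTime-Glo reagents (NanoLuc plus cell-permeant prosubstrate) at 600 cells/well, preincubated 5 h at 37 C/5% CO2, then given 23 nL compound in DMSO. Nonlytic luminescence from viable cells was read at 0, 8, 16, 24, 32 and 40 h.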

A short description of assay [9]: A CellTox Green Cytotoxicity Assay to monitor cytotoxicity in HEK293 cells - 24 hour (AID 1224875). Also: nearly all actives have a fitted effect of over 45% in size. Also: potency is read from the fitted curve at half-maximal effect. As to activity change: series mostly up to about 77 µM. In short, it runs like this: as §2
Assay [10] can be described thus: A CellTox Green Cytotoxicity Assay to monitor cytotoxicity in HepG2 cells - 16 hour (AID 1224876). Also: nearly all actives have a fitted effect of over 45% in size. Also: potency is read from the fitted curve at half-maximal effect. In short, it runs like this: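 HepG2 cells were seeded together with the CellTox Green dye at 600 cells/well, left 5 h at 37 C/5% CO2, then given compounds in DMSO. Fluorescence from dye bound to dead-cell DNA was read repeatedly over 40 h of treatment at 37 C.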

Each structure is given as a SMILES string. A number with no mark means an inactive call. Results filed as inconclusive are left out. The source made the active and inactive calls. Calls follow the shape of the dose curve; as a rule, active = well fitted curve in the direction sought with a large enough effect in the repeat runs; inconclusive = weak or mixed curves; inactive = no such curve, though single readings can be large; an effect the other way counts as inactive or inconclusive. Positions of bridges follow the written chain, without caps; N, C: chain ends. Non-standard residues stand in square brackets, D forms with d. Residues, ends and D or L forms follow the SMILES beside them. hArg = N=C(N)NCCCC[C@H](N)C(=O)O; Mpa = O=C(O)CCS
% is scaled to controls: 0 for no effect and ±100 for the full control effect.

Take `CC(C)=CCC[C@@](C)(O)[C@H]1CC=C(C)CC1`: the compound was classed as inactive in assay [1], in [4] and in [7]. In addition, the Potency result in assay [2], in assay [3], in assay [5], in assay [6], in assay [9] and in [10] was “inactive” throughout. Besides, the max response in assay [8] is -0.631%.
For the compound `CCCC(=O)OCCC(C)CCC=C(C)C` (stereo not given), the call in assay [1], in assay [4] and in assay [7] was inactive. Also, the Potency entry in [2], in assay [3], in assay [5], in assay [6], in assay [9] and in [10] was “inactive” each time. The max response in [8] is 0.963%.
Regarding `CC1=NN(c2ccc(S(=O)(=O)O)cc2)C(=O)C1`, the compound was classed as inactive in assay [1], in [4] and in assay [7]. Besides, the Potency result in assay [2], in [3], in assay [5], in assay [6] and in [10] was “inactive” each time. Further, the max response in assay [8] is 3.12%.
As to `CCCCC1CCC(O)CC1` (stereo not given), the compound was called inactive in [1], in assay [4] and in assay [7]. The Potency entry in [2], in assay [3], in [5], in assay [6], in assay [9] and in [10] was “inactive” each time. In assay [8], the max response is -3.78%.
For `CC(CO)(CO)CO`, the compound was classed as inactive in assay [1], in assay [4] and in assay [7]. For the same compound, the Potency entry in assay [2], in [3], in [5], in assay [6], in [9] and in assay [10] was “inactive” throughout. Further, in [8], the max response was 2.55%.
With `Cn1c(=O)c2[nH]c(Br)nc2n(C)c1=O`, the compound was classed as inactive in [1], in assay [4] and in [7]. Also, the Potency entry in assay [2], in assay [3], in assay [5], in assay [6], in assay [9] and in assay [10] was “inactive” in each case. In addition, the max response in [8] was 4.15%.
For `[O-][n+]1cccc(/C(Cl)=N/OC[C@@H](O)CN2CCCCC2)c1`, the compound was classed as inactive in assay [1], in assay [4] and in assay [7]. Further, the Potency entry in [2], in [3], in [5], in [6], in [9] and in assay [10] was “inactive” throughout. In addition, the max response in [8] is 2.14%.
With `CCN1CCCC1CN` (stereo not given), the outcome in assay [1], in assay [4] and in assay [7] was inactive. For the same compound, the Potency result in [2], in assay [3], in assay [5], in [6] and in assay [10] was “inactive” each time. Also, the max response in assay [8] is 9.62%.
With `CCC(=O)CC`, the result in assay [1], in [4] and in assay [7] was inactive. For the same compound, the Potency result in [2], in assay [3], in assay [5], in assay [6], in assay [9] and in [10] was “inactive” in each case. Moreover, the max response in assay [8] is 4.81%.
Turning to `CCCCCCCCCOC(=O)CCCCC(=O)OCCCCCCC`, the call in [1], in [4] and in assay [7] was inactive. For the same compound, the Potency entry in assay [2] and in assay [6] was “inactive” throughout. Besides, the Potency in assay [3] is 43.6 µM (active); in [5], 24.5 µM (active); in [9], 24.5 µM (active); in assay [10], 24.5 µM (active). Further, the max response in [8] is 0.901%.
On to `CC(C)NCC(O)c1ccc2ccccc2c1` (stereo not given), for which the compound was classed as inactive in [1], in assay [4] and in [7]. For the same compound, the Potency result in [2], in [3], in assay [6], in [9] and in assay [10] was “inactive” throughout. Moreover, the max response in assay [8] was -5.31%.
As to `CCOC(CN1CCN(CC(C)C(=O)c2ccccc2)CC1)c1ccccc1` (stereo not given), the activity change, negative = cytotoxicity in assay [1] is -0.414% [at 15.8 µM]. Besides, the activity change, negative = cytotoxic was -29.5% [at 15.8 µM] in [2] and 0.0501% [at 15.8 µM] in [4]. Also, the cytotoxicity in assay [3] is -3.29% [at 15.8 µM]. Further, the values for the cytotoxicity increase in assay [5] and in [10] were -2.53% [at 15.8 µM] and -21.5% [at 15.8 µM], respectively. For the same compound, the viability change, negative = cytotoxic in assay [7] was -2.57% [at 15.8 µM]. Moreover, the max response in assay [8] was -27.6%. The activity change in assay [9] was -4.62% [at 15.8 µM, hits give high values].
Take `O=C1CCC(=O)N1Cl`: the call in assay [1], in assay [4] and in [7] was inactive. Besides, the Potency entry in assay [2], in assay [3], in assay [5] and in assay [10] was “inactive” each time. In addition, the max response in assay [8] is 7.58%.
As for `Cc1c(Cl)cccc1Cl`, the compound was called inactive in [1], in assay [4] and in assay [7]. Besides, the Potency entry in assay [2], in assay [3], in assay [5], in assay [9] and in assay [10] was “inactive” in each case. In assay [8], the max response is -1.25%.
As for `NC(=O)[C@@H]1CSSCCC(=O)N[C@@H](CCCCN=C(N)N)C(=O)NCC(=O)N[C@@H](CC(=O)O)C(=O)N[C@@H](Cc2c[nH]c3ccccc23)C(=O)N2CCC[C@H]2C(=O)N1` ([Mpa][hArg]GDWPC-NH2; disulfide 1-7), the compound was called inactive in assay [1], in assay [4] and in assay [7]. In addition, the Potency entry in [2], in assay [3], in [6], in assay [9] and in assay [10] was “inactive” throughout. Further, the max response in assay [8] is 0%.
Turning to `C/C(CC(C)C)=N\O`, the result in assay [1], in [4] and in assay [7] was inactive. Besides, the Potency entry in assay [2], in [3], in [5], in [9] and in [10] was “inactive” each time. Further, the max response in assay [8] is -0.628%.
Regarding `Cc1c(NC(=O)c2cccnc2)c(=O)n(-c2ccccc2)n1C`, the call in [1], in [4] and in assay [7] was inactive. Moreover, the Potency entry in assay [2], in assay [3], in [6], in assay [9] and in assay [10] was “inactive” each time. For the same compound, the max response in assay [8] is 2.99%.
With `CCCCCC(C)O` (stereo not given), the compound was classed as inactive in [1], in [4] and in [7]. Besides, the Potency result in assay [2], in [3], in assay [5], in assay [9] and in assay [10] was “inactive” throughout. In [8], the max response was 6.06%.
For the compound `CC(C)Nc1ccccc1`, the compound was classed as inactive in [1], in assay [4] and in assay [7]. Further, the Potency entry in [2], in assay [3], in assay [6], in assay [9] and in assay [10] was “inactive” each time. The max response in [8] is 3.46%.
As for `CC1(C)[C@H]2CC[C@](C)(C2)[C@H]1O`, the call in assay [1], in assay [4] and in [7] was inactive. The Potency result in assay [2], in assay [3], in assay [6], in [9] and in assay [10] was “inactive” in each case. For the same compound, in [8], the max response was -1.99%.
In the case of `CC(C)NC(=O)c1ccc(C=O)cc1`, the result in [1], in assay [4] and in assay [7] was inactive. Moreover, the Potency entry in assay [2], in assay [3], in assay [5], in assay [6] and in assay [10] was “inactive” in each case. The max response in assay [8] is 0.577%.
For the compound `Cc1ccc(N)cc1S(=O)(=O)O`, the compound was called inactive in assay [1], in assay [4] and in [7]. Moreover, the Potency result in assay [2], in [3], in assay [5], in assay [6] and in assay [10] was “inactive” each time. The max response in [8] is 7.16%.
